In the supplement of paper PMC10369915:

molecular target: SHP2 N-SH2 domain T42A; assay: log2 enrichment relative to wild-type ITIM peptide; higher = stronger binding

Row | Binder | log2 enrichment
1 | VFSVDYGEPDF [PD-1 ITIM pTyr223 peptide variant L226P] | -0.564
2 | VFSVDYPELDF [PD-1 ITIM pTyr223 peptide variant G224P] | 1.75
3 | VFSPDYGELDF [PD-1 ITIM pTyr223 peptide variant V221P] | -1.23
4 | VFSVDYGELMF [PD-1 ITIM pTyr223 peptide variant D227M] | -0.781
5 | VFSVPYGELDF [PD-1 ITIM pTyr223 peptide variant D222P] | 1.61
6 | VPSVDYGELDF [PD-1 ITIM pTyr223 peptide variant F219P] | 0.209
7 | VFSVDYGELDP [PD-1 ITIM pTyr223 peptide variant F228P] | -1.6
8 | PFSVDYGELDF [PD-1 ITIM pTyr223 peptide variant V218P] | 0.0339
9 | VFSVDYGELPF [PD-1 ITIM pTyr223 peptide variant D227P] | -1.19
10 | VFSVDYGMLDF [PD-1 ITIM pTyr223 peptide variant E225M] | -0.596
